Among the test systems are SR leukemia; OVCAR-8 ovarian; OVCAR-5 ovarian; OVCAR-4 ovarian; IGROV1 ovarian; OVCAR-3 ovarian; HS 578T breast.
Assay in all cases: NCI-60 one-dose screen, 48 h (100 = growth as untreated, 0 = no growth, -100 = all killed)
Another test relates to RPMI-8226 leukemia. To be noted: 10 µM unless noted.
Another test has as its system SK-OV-3 ovarian. To be noted: 10 µM unless noted.
For a further test, the system named is NCI/ADR-RES ovarian. To be noted: 10 µM unless noted.

This passage reports growth results from PubChem BioAssay (NCI).

Each structure is given as a SMILES string. “And” between values parts separate entries of the source, which are not always exact repeats. Equal values may be shown once. Compounds without any hit were thinned out: in the full panel of roughly 83,000, 20% have a hit.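 Single-concentration screen, 48 h exposure, 96-well plates. Endpoint: percent growth. Below 10 = active.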 The source made the active and inactive calls.

For the compound `COCCCNC1=C(C#N)C(=O)NC(c2cccs2)S1` (stereo not drawn), the growth in the test with SR leukemia (10 µM unless noted) is 113% (inactive); in the test with RPMI-8226 leukemia, 122% (inactive); in the test on OVCAR-8 ovarian (10 µM unless noted), 113% (inactive); with OVCAR-5 ovarian (10 µM unless noted), 109% (inactive); with OVCAR-4 ovarian (10 µM unless noted) it was 93% (inactive); in the test on SK-OV-3 ovarian, 101% (inactive). For the same compound, the growth in the test with IGROV1 ovarian (10 µM unless noted) was 119% (inactive); with OVCAR-3 ovarian (10 µM unless noted), 118% (inactive); in the test on HS 578T breast (10 µM unless noted), 112% (inactive); with NCI/ADR-RES ovarian, 110% (inactive).

Consider `CC(=O)/C(N=Nc1ccc(S(=O)(=O)c2ccc(N=N/C(C(C)=O)=C(/C)O)cc2)cc1)=C(\C)O`, for which the growth in the test on SR leukemia (10 µM unless noted) was 101% (inactive); in the test with RPMI-8226 leukemia, 86.7% (inactive); in the test on OVCAR-8 ovarian (10 µM unless noted), 102% (inactive); in the test with OVCAR-5 ovarian (10 µM unless noted), 110% (inactive); in the test on OVCAR-4 ovarian (10 µM unless noted), 107% (inactive); in the test with SK-OV-3 ovarian, 112% (inactive). The growth was 92.9% (inactive) with IGROV1 ovarian (10 µM unless noted), 105% (inactive) in the test on OVCAR-3 ovarian (10 µM unless noted) and 109% (inactive) with HS 578T breast (10 µM unless noted).

As for `CCOC(=O)c1ccc(N2C(=O)C(Cl)(c3ccccc3)C2c2ccco2)cc1` (stereo not drawn), the growth is 76.1% (inactive) in the test on SR leukemia (10 µM unless noted); 43% (inactive) with RPMI-8226 leukemia; 90.2% (inactive) in the test with OVCAR-8 ovarian (10 µM unless noted); 98.2% (inactive) in the test on OVCAR-5 ovarian (10 µM unless noted); 90.4% (inactive) with OVCAR-4 ovarian (10 µM unless noted); 104% (inactive) with SK-OV-3 ovarian. Besides, the results for the growth with IGROV1 ovarian (10 µM unless noted), in the test on OVCAR-3 ovarian (10 µM unless noted) and in the test on HS 578T breast (10 µM unless noted) were 99.1% (inactive), 78.8% (inactive) and 69.6% (inactive), respectively.

For `S=c1nc[nH]c2nc[nH]c12`, the growth with SR leukemia (10 µM) was 18.1% (inactive); in the test with SR leukemia (50 µM) it was 26.6% (inactive); with RPMI-8226 leukemia, 24.9% (inactive); in the test with OVCAR-8 ovarian (10 µM), 26.6% (inactive); in the test with OVCAR-8 ovarian (50 µM), 24% (inactive); in the test with OVCAR-5 ovarian (10 µM), 44.7% (inactive). For the same compound, the growth is 31.3% (inactive) in the test on OVCAR-5 ovarian (50 µM); 50.2% (inactive) in the test with OVCAR-4 ovarian (10 µM); 30.9% (inactive) in the test on OVCAR-4 ovarian (50 µM); 36.2% (inactive) in the test on SK-OV-3 ovarian; 70.5% (inactive) in the test on IGROV1 ovarian (10 µM); 32.3% (inactive) in the test with IGROV1 ovarian (50 µM). The growth was 29.6% (inactive) in the test with OVCAR-3 ovarian (10 µM), 23.3% (inactive) with OVCAR-3 ovarian (50 µM), 54.6% (inactive) in the test on HS 578T breast (10 µM) and 43.7% (inactive) in the test on HS 578T breast (50 µM).

In the case of `Nc1ccccc1SC(CC(=O)c1ccccc1)c1cccc([N+](=O)[O-])c1` (stereo not drawn), the growth in the test with SR leukemia (10 µM unless noted) is 70.2% (inactive) and 2.4% (active); in the test with RPMI-8226 leukemia it was -30.1% (active) and -4.39% (active); in the test on OVCAR-8 ovarian (10 µM unless noted) it was 87.9% (inactive) and 92.8% (inactive); in the test with OVCAR-5 ovarian (10 µM unless noted), 105% (inactive) and 119% (inactive); in the test with OVCAR-4 ovarian (10 µM unless noted), 89% (inactive) and 74.5% (inactive); with SK-OV-3 ovarian it was 104% (inactive) and 109% (inactive). The growth in the test on IGROV1 ovarian (10 µM unless noted) is 127% (inactive) and 96.5% (inactive); in the test on OVCAR-3 ovarian (10 µM unless noted), 104% (inactive) and 66.5% (inactive); in the test with HS 578T breast (10 µM unless noted), 106% (inactive) and 110% (inactive).

Take `Cc1cc2ccccc2c2cc3ccccc3cc12`: the growth in the test on SR leukemia (10 µM unless noted) is 40.8% (inactive); with RPMI-8226 leukemia, 105% (inactive); with OVCAR-8 ovarian (10 µM unless noted), 98.9% (inactive); with OVCAR-5 ovarian (10 µM unless noted), 86.9% (inactive); with OVCAR-4 ovarian (10 µM unless noted), 94.5% (inactive); with SK-OV-3 ovarian it was 90.6% (inactive). Besides, the growth in the test on IGROV1 ovarian (10 µM unless noted) was 61.8% (inactive); with OVCAR-3 ovarian (10 µM unless noted) it was 100% (inactive); in the test on HS 578T breast (10 µM unless noted) it was 95.2% (inactive).

Regarding `O=C(NC(CSSCC(NC(=O)OCc1ccccc1)C(=O)O)C(=O)O)OCc1ccccc1` (stereo not drawn), the growth in the test on SR leukemia (10 µM unless noted) was 67.8% (inactive) and 77.7% (inactive); with RPMI-8226 leukemia it was 64.7% (inactive) and 95.7% (inactive); with OVCAR-8 ovarian (10 µM unless noted), 79.5% (inactive) and 103% (inactive); in the test with OVCAR-5 ovarian (10 µM unless noted), 90.9% (inactive) and 99.3% (inactive); in the test on OVCAR-4 ovarian (10 µM unless noted), 68.3% (inactive) and 104% (inactive); in the test with SK-OV-3 ovarian it was 107% (inactive) and 83.5% (inactive). Further, the growth in the test on IGROV1 ovarian (10 µM unless noted) was 73.1% (inactive) and 106% (inactive); in the test on OVCAR-3 ovarian (10 µM unless noted) it was 97.7% (inactive) and 105% (inactive); in the test with HS 578T breast (10 µM unless noted), 99.9% (inactive) and 104% (inactive).

Regarding `COc1cc(NCCCCCNC(C)C)c2ncccc2c1`, the growth in the test on SR leukemia (10 µM unless noted) was 82.8% (inactive) and 133% (inactive); in the test on RPMI-8226 leukemia, 107% (inactive) and 98.1% (inactive); in the test on OVCAR-8 ovarian (10 µM unless noted) it was 104% (inactive) and 89.6% (inactive); with OVCAR-5 ovarian (10 µM unless noted), 95.2% (inactive) and 86.9% (inactive); with OVCAR-4 ovarian (10 µM unless noted) it was 44.4% (inactive) and 45.7% (inactive); in the test with SK-OV-3 ovarian, 84.3% (inactive). For the same compound, the growth with IGROV1 ovarian (10 µM unless noted) is 90.3% (inactive) and 60.4% (inactive); with OVCAR-3 ovarian (10 µM unless noted) it was 92% (inactive); with HS 578T breast (10 µM unless noted), 83.5% (inactive).

For the compound `COc1ccc(CCn2cnn3c(=O)c4ccccc4nc3c2=O)cc1OC`, the growth with SR leukemia (10 µM unless noted) is 99.4% (inactive) and 90.8% (inactive); in the test with RPMI-8226 leukemia, 95.7% (inactive) and 92.2% (inactive); in the test with OVCAR-8 ovarian (10 µM unless noted), 104% (inactive) and 110% (inactive); with OVCAR-5 ovarian (10 µM unless noted), 99.8% (inactive) and 121% (inactive); in the test with OVCAR-4 ovarian (10 µM unless noted) it was 97.3% (inactive) and 112% (inactive); in the test on SK-OV-3 ovarian, 112% (inactive) and 108% (inactive). Also, the growth with IGROV1 ovarian (10 µM unless noted) is 115% (inactive); in the test with OVCAR-3 ovarian (10 µM unless noted), 103% (inactive) and 115% (inactive); in the test on HS 578T breast (10 µM unless noted) it was 98.3% (inactive) and 115% (inactive).

Take `CCOC(=O)CN1CCC(C(=O)OCC)CC1`: the growth is 124% (inactive) with SR leukemia (10 µM unless noted); 95.8% (inactive) in the test on RPMI-8226 leukemia; 106% (inactive) with OVCAR-8 ovarian (10 µM unless noted); 104% (inactive) with OVCAR-5 ovarian (10 µM unless noted); 108% (inactive) in the test on OVCAR-4 ovarian (10 µM unless noted); 99.1% (inactive) with SK-OV-3 ovarian. Besides, the growth in the test on IGROV1 ovarian (10 µM unless noted) was 122% (inactive); in the test with OVCAR-3 ovarian (10 µM unless noted) it was 117% (inactive); in the test with HS 578T breast (10 µM unless noted), 106% (inactive).

In the case of `O=C1C=CC(=O)N1Cc1ccco1`, the growth was 74.7% (inactive) in the test with SR leukemia (10 µM unless noted); 107% (inactive) in the test with RPMI-8226 leukemia; 85.6% (inactive) in the test on OVCAR-8 ovarian (10 µM unless noted); 62.1% (inactive) in the test with OVCAR-5 ovarian (10 µM unless noted); 106% (inactive) in the test with OVCAR-4 ovarian (10 µM unless noted); 94.2% (inactive) with SK-OV-3 ovarian. Besides, the growth in the test with IGROV1 ovarian (10 µM unless noted) was 69.7% (inactive); in the test with OVCAR-3 ovarian (10 µM unless noted), 113% (inactive); in the test with HS 578T breast (10 µM unless noted), 117% (inactive); in the test with NCI/ADR-RES ovarian, 76.6% (inactive).
